A selection: hits, their analogues and other compounds. The true share with any hit is near 3.1%.
S16 F2sN tox = Cell viability qHTS assay in S16 Pmp22-F2sN cells. Potency, µM (top dose mostly 57.5 µM), inactives show at the highest dose activity change, negative = cytotoxicity, usual class: cytotoxic. 0.48% of 43,000 active. AID 1508642, 2021. S16 Pmp22-F2sN Schwann cells viability, CellTiter-Glo, 24 h; further: nearly all actives have a fitted effect of over 65% in size
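Seed 500-1,000 S16 Pmp22-F2sN cells per well in phenol-red-free DMEM with 10% heat-inactivated FBS; pin-add 23 nL compound; incubate 24 h at 37C; add CellTiter-Glo, wait 15 min protected from light; read luminescence.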
OvCa metastasis = Primary qHTS assay for Inhibitors of ovarian cancer metastasis using an organotypic tumor microenvironment (TME) model; SKOV3ip1-GFP adhesion/invasion on 3D omental model, fluorescence; Potency, µM (highest dose often 45.8 µM), without a hit: at the highest dose activity change, negative = inhibition, usual class: inhibitors; 0.1% of 46,000 active;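 further: plate controls were DMSO wells for no effect and tomatine positive control wells for full effect; nearly all actives have a fitted effect of over 65% in size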
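qHTS, 4-pt dose (0.36-46 umol/L); SKOV3ip1-GFP, 1,200 cells/well, no FBS; primary omental fibroblast/mesothelial co-culture 48 h pre-grown; 2 h RT + 16 h 37 C; PBS wash, 4% PFA; GFP count 488/509 nm.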
PMP22 txn prim = Cell-based coincidence reporter assay to measure PMP22 gene transcription in S16 Pmp22-F2sN cells - Primary screen | Potency, µM (highest dose often 57.5 µM), for the others: at the highest dose activity change, negative = inhibition, hits mostly inhibitors | AID 1508649, 2021 | S16 Pmp22-F2sN Schwann cells (luciferase reporters placed in the Pmp22 gene), FLuc/NLuc coincidence luminescence, 24 h | 2% of 43,000 active; active means clear falling dose curves in both reporters; inconclusive means both reporters move, but less clearly or upward; inactive means either reporter flat; the % is the NLuc reporter signal
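S16(c9) Schwann cells with FLuc/NLuc coincidence reporter in the Pmp22 3' UTR; compounds pin-transferred, 24 h at 37C. Dual-luciferase read: FLuc first, then NLuc after Stop&Glo, each 10 min at room temperature.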
pS6 MEF inh = Acumen qHTS Assay for Inhibitors of the mTORC1 Signaling Pathway in MEF (Tsc2-/-, p53-/-) Cells: Sytravon | Potency, µM (top dose mostly 38.3 µM), without a hit: at the highest dose activity change, negative = inhibition, actives largely listed as inhibitors | 0.78% of 44,000 active | Tsc2-/- p53-/- MEF, phospho-rpS6 immunofluorescence/PI, 24 h;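 further: plate controls were DMSO for no effect and rapamycin for full effect; nearly all actives have a fitted effect of over 50% in size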
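Tsc2-/-, p53-/- MEFs (empty-vector stable line) in DMEM + 10% FBS were treated with compounds 24 h at 37 degree Celsius, fixed, and immunostained for phospho-rpS6 (Alexa-488) with propidium iodide counterstain. Laser-scanning cytometry gave % positive cells, normalized against 7.5 nM rapamycin and DMSO.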
p53null 39C kill = qHTS Screen for Compounds that Selectively Target Cancer Cells with p53 Mutations: Cytotoxicity of p53 Null Cells at the Nonpermissive Temperature; 0.97% of 55,000 active; Potency, µM (doses to about 46.1 µM), inactives show top-dose activity, negative = cell killing, hits mostly cytotoxic; H1299 p53-null (neo) cells, 39C, ATPlite viability, 24 h;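 further: 0% = DMSO only and -100% = full killing by 100 µM tamoxifen; nearly all actives have a fitted effect of over 50% in size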
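Cells seeded at 600/well, 37C overnight. Compound added (up to 46 uM), plates shifted to 39C for 24 hr. ATPlite added, luminescence read after 20 min at room temperature.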
p53null 32C kill = qHTS Screen for Compounds that Selectively Target Cancer Cells with p53 Mutations: Cytotoxicity of p53 Null Cells at the Permissive Temperature | Potency, µM (series often up to 46.1 µM), for inactives: at the highest dose activity change, negative = cytotoxicity, hits mostly cytotoxic | 0.62% of 55,000 active | H1299-neo p53 null cells, ATP luminescence, 24 h, 32C;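 further: 0% = DMSO only and -100% = full killing by 100 µM tamoxifen; nearly all actives have a fitted effect of over 55% in size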
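AC50 values derive from Hill modelling of qHTS concentration-response data (up to 46 uM) in H1299-neo cells. Cells were treated 24 h at 32C following overnight attachment at 37C; viability was read as cellular ATP.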
* = called active by the depositor; i = inactive; ? = inconclusive; · = not tested or not shown. Unless noted, the call rests on the fitted dose curve; in most records, active means well fitted curve in the direction sought with a large enough effect; inconclusive means small, poorly fitted or top-dose-only effect, or another doubt; inactive means no such curve, though single readings can be large; an effect the other way counts as inactive or inconclusive. Unless noted, on the % scale 0 is the no-effect control and ±100 the full control effect; potency means the concentration at half of the fitted maximal effect.

SMILES | S16 F2sN tox | OvCa metastasis | PMP22 txn prim | pS6 MEF inh | p53null 39C kill | p53null 32C kill
COc1ccc(OC)c(NC(=O)c2sc3nc4c(cc3c2N)CCCCCC4)c1 | -1.8% | 6.6% | ? | ? | ? | ?
CCc1ccc(C(=O)CC2(O)C(=O)N(CCc3ccccc3)c3ccc(Cl)cc32)cc1 (configuration not stated) | 20µM* | ? | ? | ? | ? | 49.4%
COc1ccc(C(=O)Nc2cc(OC)nc(OC)n2)cc1 | · | · | · | · | 12.6µM* | 11.2µM*
Cc1cn2c(-c3cn[nH]c3)cnc2c(Nc2ccc(C(=O)N3CCNCC3)cc2F)n1 | · | -11.9% | · | · | · | ·
COc1ccc(Cn2c(C(=O)O)c(CNCc3ccccc3F)c3ccc(OC)cc32)cc1 | ? | i | ? | 11.7µM* | -29.6% | -16.0%
CCSc1ncc(Cl)c(C(=O)Nc2ccc(S(=O)(=O)N(C)c3ccccc3)cc2)n1 | -22.9% | i | ? | -3.1% | 7.8% | 0.2%
COc1ccc(N2CCN(C(=O)c3ccc(Nc4nc5ccccc5n5nnnc45)cc3)CC2)cc1 | ? | -12.5% | ? | -0.5% | -6.7% | -0.8%
COc1ccccc1NC(=O)CSc1nnc(-c2ccccc2C)o1 | 0.2% | 2.5% | 1.6% | -1.7% | 3.98µM* | ?
Cc1cccc(Cn2nnc3c(=O)[nH]c(C4CCCN(C(=O)c5ccc(C(C)(C)C)cc5)C4)nc32)c1 (configuration not stated) | ? | ? | -22.6% | -1.2% | 20µM* | ?
CO[C@H]1C=CO[C@@]2(C)Oc3c(C)c(O)c4c(O)c(c5c(c4c3C2=O)NC2(CCN(CC(C)C)CC2)N=5)=NC(=O)C(C)=CC=C[C@H](C)[C@H](O)[C@@H](C)[C@@H](O)[C@@H](C)[C@H](OC(C)=O)[C@H]1C | · | 7.9% | · | · | · | ·
COc1ccc(S(=O)Cc2ccc(C(=O)N3CCN(c4cccc(C)c4C)CC3)o2)cc1 (configuration not stated) | ? | -5.2% | ? | -28.3% | -2.3% | -2.6%
COC(=O)Nc1ccc(-c2nc(N3CCOCC3)c3cnn(C4CCN(C(=O)OC)CC4)c3n2)cc1 | · | 27.5% | · | · | · | ·
Cc1cccc2c1-c1sc(C(=O)N(C)c3cccc(C(F)(F)F)c3)cc1CO2 | -14.0% | -6.5% | -28.9% | -0.5% | -7.5% | -6.0%
COc1ccc(C(=O)NC(c2ccc(Cl)cc2)c2cc(Cl)c3cccnc3c2O)cc1 (configuration not stated) | 3.98µM* | 1.6% | ? | 1.7% | 17.0% | ?
CC(C)(C)n1ncc2c(=O)n(CC(=O)c3ccccc3)cnc21 | · | · | · | · | 12.6µM* | -15.8%
CN(CC(=O)N(Cc1ccc(C2CCCCC2)cc1)c1ccc(C(=O)O)c(O)c1)S(=O)(=O)c1c(F)c(F)c(F)c(F)c1F | · | 23.3% | · | · | · | ·
Nc1ncnc2ccccc12 | · | 1.7% | · | · | · | ·
Cc1cc(C)cc(NC(=O)Cn2nnc(C(=O)NCc3ccccc3Cl)c2N)c1 | -15.0% | ? | ? | -9.0% | ? | -7.3%
COc1ccc2c(c1)Cc1sc(NC(=O)c3cccc(C)c3)nc1-2 | 0.8% | -10.1% | -26.5% | 0.6% | -1.1% | 13.7%
CCCCN(CCCC)CC(O)c1cc(Cl)cc2c1-c1ccc(Cl)cc1C2=Cc1ccc(Cl)cc1 (configuration not stated) | · | 5.3% | · | · | · | ·
CC(=O)c1cccc(NC(=O)c2nc3ccccc3n(C)c2=O)c1 | ? | -8.2% | ? | -7.7% | 2.51µM* | 2.82µM*
Cc1cccc(CCNC(=O)c2cc3c(s2)-c2c(C)cccc2OC3)c1 | ? | -16.6% | ? | -3.0% | -23.4% | -6.0%
CCCCOc1cccc(NC(=O)c2cccc(C(=O)Nc3cccc(OCCCC)c3)c2)c1 | -2.0% | -14.4% | -16.5% | 7.36µM* | -14.3% | 6.4%
COc1ccc(NC(=O)CSc2nnc(-c3ccc(C)cc3)o2)cc1 | -3.0% | i | -36.8% | -4.4% | 15.5% | -9.0%
Cc1ccc(-n2nc3c(N4CCC(C(=O)NCCc5ccccc5)CC4)nnc(C)c3c2C)cc1 | 28.2µM* | -13.9% | ? | -4.7% | -28.0% | 11.4%
SMILES | S16 F2sN tox | OvCa metastasis | PMP22 txn prim | pS6 MEF inh | p53null 39C kill | p53null 32C kill
CC(C=CC1=C(C)CCCC1(C)C)=CC=CC(C)=CC(=O)O | · | -24.4% | · | · | · | ·
Cc1ccc(S(=O)(=O)NCCc2nnc3ccc(SCc4ccccc4C)nn23)cc1 | -1.4% | -1.0% | -28.0% | 2.5% | 15.8µM* | 5.2%
CCCCCN1C(C(=O)c2ccccc2)=C(OC(=O)CC)c2ccccc2S1(=O)=O | ? | -23.3% | ? | -17.6% | ? | ?
Cc1ccc(C2=CC(c3ccccc3F)n3c(nc4ccccc43)N2)cc1C (configuration not stated) | ? | -5.5% | ? | -0.7% | ? | 12.6µM*
Cc1c(Cl)cccc1-c1ccc(/C=C(\C#N)c2nc3ccccc3[nH]2)o1 | -9.8% | -21.6% | ? | -28.8% | 10µM* | ?
CCc1ccc(C2CC(=O)c3c([nH]c(C(=O)OCCOc4ccccc4)c3C)C2)cc1 (configuration not stated) | ? | ? | 15µM* | 5.21µM* | ? | -20.9%
COC(=O)c1c(SCC(=O)Nc2ccccc2OC)[nH]c2ccccc2c1=O | ? | -6.6% | ? | 6.5% | 7.94µM* | ?
CC(C)OCCCN1C(=O)c2[nH]nc(-c3ccccc3O)c2C1c1ccc(OCc2ccccc2)cc1 (configuration not stated) | ? | ? | ? | ? | 12.6µM* | 47.7%
C[C@@H]1[C@H](C)CC[C@]2(C(=O)O)CC[C@]3(C)C(=CC[C@@H]4[C@@]5(C)C[C@@H](O)[C@H](O)[C@@](C)(CO)[C@H]5CC[C@]43C)[C@@H]12 | · | -3.8% | · | · | · | ·
COCCCNC(=O)c1c(C)nn(-c2ccc(F)cc2)c1-n1cccc1 | -4.8% | -10.0% | 3.5% | -5.2% | -13.8% | 5.6%
CC(C)Sc1ncc(Cl)c(C(=O)Nc2ccc(S(=O)(=O)N(C)c3ccccc3)cc2)n1 | -22.1% | 5.3% | ? | -9.9% | -10.4% | 0.8%
Cc1c(-c2nc(-c3ccccc3F)no2)nnn1-c1cc(F)ccc1F | 0.3% | 2.0% | ? | -3.8% | 3.16µM* | ?
COc1cccc(-c2nnc(Nc3nc4c(F)cccc4s3)o2)c1 | · | · | · | · | 2.51µM* | ?
CCc1ccc(C2=CC(c3cccc(OC)c3OC)n3c(nc4ccccc43)N2)cc1 (configuration not stated) | ? | 13.3% | ? | 0.1% | ? | 14.1µM*
Cc1ccc(/C=C/c2nc3ccccc3n2S(=O)(=O)c2cccc(Cl)c2)cc1 | ? | i | -19.6% | -5.0% | 3.16µM* | 3.16µM*

From PubChem
